This is a sample that favours compounds with a hit; in the whole collection about 6.6% have one here.
Mtb FBA inh: Mtb fructose-bisphosphate aldolase inhibition. P9WQA3. purified M. tuberculosis FBA, fluorescence read-out. inhibition, % at 1 µM. actives 2.3% (n = 360,000). AID 588726; in the data active = inhibition above about 27%;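 note: 0% = vehicle and 100% = reference inhibitor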
Target sequence (P9WQA3 whole entry, looked up): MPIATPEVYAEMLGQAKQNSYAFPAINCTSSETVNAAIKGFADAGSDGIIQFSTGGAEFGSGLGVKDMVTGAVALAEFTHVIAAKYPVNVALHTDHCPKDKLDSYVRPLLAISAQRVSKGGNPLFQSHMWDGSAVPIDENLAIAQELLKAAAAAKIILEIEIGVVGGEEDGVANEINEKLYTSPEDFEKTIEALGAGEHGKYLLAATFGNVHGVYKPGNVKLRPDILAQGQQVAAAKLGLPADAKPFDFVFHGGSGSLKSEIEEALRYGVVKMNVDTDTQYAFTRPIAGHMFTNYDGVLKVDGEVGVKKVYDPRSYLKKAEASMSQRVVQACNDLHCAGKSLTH
Anthrax LF prot: inhibitors of Bacillus anthracis lethal factor protease; actives 0.12% (n = 360,000); multiplex microsphere protease cleavage assay, LF; P15917; inhibition, % at 10 µM; in the data active = inhibition above about 30%; inconclusive = no clear call, values can overlap the other calls; note: plate controls were buffer without enzyme for full effect and enzyme alone for no effect
BoNT-F LC inh: inhibitors of Botulinum neurotoxin F light chain protease | inhibition, % at 10 µM | actives 0.22% (n = 360,000) | Multiplex microsphere protease cleavage assay, flow cytometry | AID 588497; in the data active = inhibition above about 35%, passing the limit was not always enough; inconclusive = no clear call, values can overlap the other calls; note: plate controls were buffer without enzyme for full effect and enzyme alone for no effect
GDH-TPI counter: counter-screen for M. tuberculosis FBA inhibitors: GDH-TPI coupled enzymes; GDH-TPI coupled enzyme counterscreen, NADH absorbance; AID 588335; actives 1.2% (n = 360,000); inhibition, % at 4.8 µM; in the data active = inhibition above about 30%;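 note: 0% = DMSO wells and 100% = wells lacking the enzyme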
Bead autofluor: compound fluorescence in toxin protease inhibitor counterscreen; actives 3.1% (n = 360,000); fluorescence intensity (no concentration beside the values); compound autofluorescence counterscreen, microsphere flow cytometry; active compounds read high; AID 624483; in the data active = fluorescence intensity above about 16000; inconclusive = no clear call, values can overlap the other calls
BoNT-A LC inh2: blocks Botulinum neurotoxin A light chain protease | multiplex microsphere protease substrate cleavage, flow cytometry | actives 0.17% (n = 360,000) | inhibition, % at 10 µM | AID 588499; in the data active = inhibition above about 30%; inconclusive = no clear call, values can overlap the other calls; note: plate controls were buffer without enzyme for full effect and enzyme alone for no effect
BoNTA LC inh 1: BoNT/A light chain protease inhibition | shares compounds with BoNT-F LC inh | multiplex microsphere protease assay, flow cytometry | inhibition, % at 10 µM | actives 3% (n = 720) | AID 602139; in the data active = inhibition above about 32%
BoNT-F LC CP1: inhibitors of Botulinum neurotoxin F light chain protease. multiplex microsphere protease cleavage assay, flow cytometry. inhibition, % at 10 µM. shares compounds with BoNT-F LC inh. AID 602140. 720 tested, under 10 active
LF protease CP1: blocks anthrax lethal factor protease; 720 tested, under 10 active; inhibition, % at 10 µM; multiplex microsphere protease cleavage assay, LF; shares compounds with BoNT-F LC inh; AID 602142
Numbers without * were called inactive; ? = inconclusive; . = no result given. Unless noted, the rule behind the calls is not given here.

SMILES	Mtb FBA inh	Anthrax LF prot	BoNT-F LC inh	GDH-TPI counter	Bead autofluor	BoNT-A LC inh2	BoNTA LC inh 1	BoNT-F LC CP1	LF protease CP1
COc1ccc(Cn2c(=O)[nH]c3cc(OC)c(OC)cc3c2=O)cc1	7.5	-9.0	35.9*	0.0	3925	4.1	-0.3	1.2	-2.0
O=c1[nH]c(/C=C/c2cccc([N+](=O)[O-])c2)c([N+](=O)[O-])c(=O)[nH]1	-0.4	-7.8	-2.7	16.2	3097	-1.3	.	.	.
COc1ccc(C(C)(O)c2nc(-c3cccc(F)c3)cs2)cc1 (configuration not stated)	-4.4	-2.8	-6.9	-4.4	3647	-0.5	.	.	.
CCCCn1nnnc1C1(C)CCC(=O)N1CCCN1CCOCC1 (configuration not stated)	.	-3.4	-1.0	.	5024	-0.4	.	.	.
COc1ccccc1N1C(=O)CC(N2CCN(c3ccc(F)cc3)CC2)C1=O (configuration not stated)	-2.0	19.1	40.5*	11.4	3063	-2.0	0.5	-3.8	2.1
COC(=O)c1sc(S(=O)(=O)NC(C)C(=O)O)c(C(=O)OC)c1C (configuration not stated)	1.0	-6.4	1.3	-3.8	4000	0.5	.	.	.
CCOc1ccccc1NC(=O)CCC(=O)Nc1nnc(C2CCCCC2)s1	2.5	-4.1	-2.0	11.6	5947	-1.7	.	.	.
CCCCN(c1ccccc1)S(=O)(=O)c1cccc(C(=O)Nc2c(C)n(C)n(-c3ccccc3)c2=O)c1	2.6	-2.2	-0.8	1.0	?	-3.4	.	.	.
CCOc1ccc(N(C(=O)CNC(=O)c2ccco2)C(C(=O)NC2CCCC2)c2cccnc2)cc1 (configuration not stated)	0.2	1.9	4.3	1.5	3105	-1.1	.	.	.
CS(=O)(=O)Nc1ccccc1C(=O)Nc1cccc(Cl)c1	20.5	7.5	52.6*	6.7	5367	?	0.2	-1.3	2.8
O=C(NCc1ccccc1)C(c1ccccn1)N(C(=O)c1csnn1)c1ccccc1F (configuration not stated)	0.7	5.0	14.3	-8.1	3427	-2.5	.	.	.
COC(=O)c1nc2nc(C)cc(C(F)(F)F)n2n1	-2.7	6.1	-4.3	-2.2	4651	-0.6	.	.	.
Cc1ccc(SCCC(=O)Nc2ccccc2C(=O)NC2CCCCC2)cc1	3.7	0.2	39.2*	9.3	2115	3.5	-2.7	-8.2	-1.4
CC(C)[C@H](NC(=O)N1CC(=O)Nc2ccccc21)C(=O)N1CCC[C@H]1C(=O)O	1.7	-7.1	-10.0	0.0	5951	-1.5	.	.	.
CN(CC(=O)NCCc1ccccc1)Cc1ccco1	2.5	-1.2	0.3	-12.4	5695	0.5	.	.	.
CCC1CN(C(=O)NCc2cccc(OC)c2)c2cc(Cl)ccc2O1 (configuration not stated)	-2.4	15.7	-5.5	3.5	3977	-2.3	.	.	.
CN(CC(=O)Nc1ccccc1Cl)C(=O)CSc1nnc(N)s1	-1.2	-3.5	0.8	6.2	6253	0.5	.	.	.
CCOC(=O)CSc1nc2sc3c(c2c(=O)n1-c1ccc(OCC)cc1)CCN(C)C3	1.9	20.5	9.8	19.3	3704	52.7*	0.7	2.3	4.5
CC1(C)Cc2c(C#N)c(SCC(=O)c3ccccc3)nc(N3CCOCC3)c2CS1	1.6	-2.7	36.8*	5.6	4781	0.1	-0.7	-2.4	-4.5
COc1ccc(N2C(=O)C3CCCN3C2c2ccccc2)cc1Cl (configuration not stated)	3.5	0.2	53.3*	0.6	4581	0.5	-0.5	4.0	1.2
CC1(C)OC(=O)N(c2ccccn2)C1(C)O (configuration not stated)	0.6	-1.6	-5.9	-14.2	2892	-0.5	.	.	.
Cc1ccc(SCC(=O)N2CCN(S(=O)(=O)c3cccs3)CC2)cc1	5.7	-1.3	3.1	3.0	3831	0.8	.	.	.
COc1cc(NC(=O)CCn2c(=O)[nH]c3ccsc3c2=O)cc(OC)c1	2.8	3.5	40.7*	-3.3	4712	4.3	0.1	-3.3	-4.3
Cc1cc(C(=O)N2CCc3ccccc3C2)n[nH]1	1.9	3.1	-1.5	4.5	4769	-2.0	.	.	.
O=C(Nc1ccccc1C(=O)Nc1nncs1)c1ccccc1	4.9	7.2	39.6*	10.7	3230	-0.8	0.1	-4.9	1.7
SMILES	Mtb FBA inh	Anthrax LF prot	BoNT-F LC inh	GDH-TPI counter	Bead autofluor	BoNT-A LC inh2	BoNTA LC inh 1	BoNT-F LC CP1	LF protease CP1
Cc1cc(C(=O)Nc2ccc(S(=O)(=O)Nc3onc(C)c3C)cc2)c(C)o1	1.2	-20.9	41.9*	1.9	10628	30.4*	-0.1	-0.4	-1.0
Cc1ccc(Nc2nc3c(c(=O)[nH]c(=O)n3C)n2Cc2ccc(F)cc2)cc1	3.8	1.6	-0.3	-2.6	5753	0.2	.	.	.
Cc1cc(-c2cccs2)c2c(N)c(C(=O)c3ccc4c(c3)OCO4)sc2n1	-3.9	22.4	16.4	-1.9	2808	55.5*	21.3	0.4	15.2
Cc1cc(OC(C)C(=O)NCc2cccnc2)c2c(C)c(C)c(=O)oc2c1 (configuration not stated)	13.6	-3.8	0.3	-2.7	5586	0.9	.	.	.
Cc1ccc(NC(=S)N(CCCN2CCOCC2)Cc2ccccn2)cc1	1.6	-1.1	0.0	-3.3	8443	0.4	.	.	.
COC(=O)C1=C(Nc2cc(Cl)cc(Cl)c2)CSC1	-2.4	16.5	?	13.1	3099	-4.7	.	.	.
O=C(O)c1ccc(CNC(=O)C23CC4CC(CC(C4)C2)C3)cc1	-0.5	9.2	98.2*	7.6	3426	10.2	-2.5	-0.5	-6.4
O=C(c1cc([N+](=O)[O-])[nH]n1)N1CCSCC1	2.3	5.6	36.2*	3.1	3833	-3.0	0.6	-2.5	2.0
C=CCC1(CC=C)CC(Cc2cnccn2)N(C(=O)OC(C)(C)C)C1 (configuration not stated)	1.1	-8.1	-1.7	8.5	2739	0.1	.	.	.
CCOc1ccc(CC2c3cc(OCC)c(OCC)cc3CCN2C(=O)CN2CCN(C)CC2)cc1OCC (configuration not stated)	-2.9	-3.1	34.7*	3.1	3816	-3.8	-1.5	-2.0	-2.3
C=CCOc1c(Br)cc(CNCCCN2CCOCC2)cc1OC	3.0	45.4*	-3.0	4.4	2985	-0.1	-0.1	-5.9	-0.6
COc1ccc(CN2C(=O)C(CC(=O)NC3CCCC3)CC(C(=O)N(C)C)=C2C)cc1 (configuration not stated)	1.5	-2.4	-2.7	0.9	2968	-0.1	.	.	.
CCc1nn2c(=O)cc(COC(=O)c3cc(Cl)c(OC)c(OC)c3)nc2s1	0.2	-9.2	-9.8	-2.2	4192	-1.4	.	.	.
Cc1ccc(N(CC(=O)N2CCCCCC2)S(=O)(=O)c2ccccc2)cc1	5.6	-0.9	-16.5	0.7	2958	-3.3	.	.	.
COc1cccc(CNC(=O)C2CCCN(C(=O)c3ccc(Cl)cc3)C2)c1 (configuration not stated)	-0.8	-5.4	-8.8	-3.2	8084	-2.9	.	.	.

Compound activity from PubChem BioAssay.
